# Test results taken from the supplement of paper PMC6555819.
# Tests used:
# Experiment in all cases: PBM binding z-score (relative to random genomic background probes); higher = stronger binding; sequences stand for … in GC…GCGATTGACAGCGTAGAATGAAGG
# [1] = system: RARb homodimer (NR concentration 270 nM)
# Summary of the method: (§1)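 For binding z-scores, the reference was random background probes on custom Agilent 4×180K protein-binding microarrays. These arrays were incubated 1 h with ligand-free nuclear receptor dimers in PBS pH 7.4, 2% milk, 0.02% Triton X-100, 1 mM DTT, 0.2 mg/mL BSA and 0.4 mg/ml salmon testes DNA. Fluorescence was scanned after antibody detection of each partner (one per run) and regression-normalized.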
# [2] = system: RARg:RXRa (NR concentration 270 nM, RXRa partner concentration 90 nM)
# Summary of the method: as §1
# [3] = system: RARg homodimer (NR concentration 270 nM)
# Summary of the method: as §1
# [4] = system: RXRa DBDmut IVT, anti-RXR (DBD mutation: RXRa K156A/R161A, NR concentration 90 nM)
# Summary of the method: as §1
# [5] = system: RXRa homodimer (NR concentration 180 nM)
# Summary of the method: as §1
# [6] = system: THRa:RXRa (NR concentration 90 nM, RXRa partner concentration 90 nM)
# Summary of the method: as §1
# [7] = system: THRa homodimer (NR concentration 90 nM)
# Summary of the method: as §1
# [8] = system: VDR homodimer (NR concentration 270 nM)
# Summary of the method: as §1
Sequence,PBM binding z-score [1],PBM binding z-score [2],PBM binding z-score [3],PBM binding z-score [4],PBM binding z-score [5],PBM binding z-score [6],PBM binding z-score [7],PBM binding z-score [8]
ACTATTAGTTCACTTAGGGCAACCGATACGACGC,1.93,2.02,2.25,2.72,1.04,3.1,0.596,2.32
AATACAGGGCCATCGTAGGCCAGAGTACGCACAG,0.468,0.421,0.993,-0.218,0.0629,1.44,-0.588,0.487
TAGCCTAGGTCATGCGGGCCCGTATAGTGTCGGC,2.9,3.77,4.19,0.324,3.06,3.06,1.33,0.149
AATAGCAGGCCAAGGGTCACTCAAGATTAGTCCG,3.86,4.1,3.92,0.264,4.46,2.8,0.187,1.06
TCTTGGAGATCAAAGGTTAAGAAAGCCGAAGCCT,1.18,2.07,0.819,0.202,4.66,1.4,-0.671,-0.245
TCTCCGAGGACACGAAAGGTCAGAGCTCGACATC,4.77,4.91,5.54,1.34,4.12,4.36,2.74,1.31
ATCGAAAGGTCGCCGAGGTGAGTATACACCGTTT,3.6,4.9,5.02,1.78,5.24,4.1,1.17,1.53
